High-throughput results as filed in PubChem.
This is a sample that favours compounds with a hit; in the whole collection about 2.7% have one here.
ALOX12 inh: Primary qHTS assay for inhibitors of human arachidonate 12S-lipoxygenase (ALOX12): Round 2; Polyunsaturated fatty acid lipoxygenase ALOX12 (Homo sapiens), P18054; purified 12hLO, xylenol orange hydroperoxide absorbance; Potency, µM (series often up to 108 µM), for inactives: at the top dose activity change, negative = inhibition, usual class: inhibitors; 580,000 tested, 1.1% active; note: potency is the fitted concentration of half-maximal effect; % is set by controls: 0 for no effect and ±100 for the full control effect
Target sequence (P18054 whole entry, looked up): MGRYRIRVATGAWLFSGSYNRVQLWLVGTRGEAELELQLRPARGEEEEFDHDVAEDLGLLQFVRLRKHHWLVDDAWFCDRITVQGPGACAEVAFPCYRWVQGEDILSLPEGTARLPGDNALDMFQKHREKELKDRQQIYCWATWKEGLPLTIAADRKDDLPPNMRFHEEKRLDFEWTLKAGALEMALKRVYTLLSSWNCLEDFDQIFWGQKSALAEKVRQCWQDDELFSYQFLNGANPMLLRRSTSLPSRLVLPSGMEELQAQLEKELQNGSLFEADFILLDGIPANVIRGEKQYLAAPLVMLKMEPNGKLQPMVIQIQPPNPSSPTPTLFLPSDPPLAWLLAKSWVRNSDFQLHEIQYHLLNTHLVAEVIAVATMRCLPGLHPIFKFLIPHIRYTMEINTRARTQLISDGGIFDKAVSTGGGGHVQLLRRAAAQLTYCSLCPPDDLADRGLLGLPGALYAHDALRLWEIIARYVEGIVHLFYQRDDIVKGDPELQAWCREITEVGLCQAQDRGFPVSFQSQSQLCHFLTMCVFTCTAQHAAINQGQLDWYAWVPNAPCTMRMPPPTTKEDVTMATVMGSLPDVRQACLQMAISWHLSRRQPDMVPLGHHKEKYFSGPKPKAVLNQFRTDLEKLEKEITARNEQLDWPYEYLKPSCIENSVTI
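Purified human 12hLO at 150 nM in 25 mM Hepes, 0.01% Triton X-100, pH 7.0, preincubated 15 min at room temperature with compound. Reaction started with 40 uM arachidonic acid, 30 min at room temperature. Hydroperoxide measured by Fe-xylenol orange, 573/405 nm absorbance ratio.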
ERG Ets-DNA blk: qHTS for Small Molecule Inhibitors of the ERG Ets/DNA interaction; Potency, µM (titrated, usually from 76.9 µM), inactives show top-dose FP activity, negative = inhibition, usual class: inhibitors; 370,000 tested, 0.028% active; Transcriptional regulator ERG (Homo sapiens), P11308; fluorescence polarization, His-ERG Ets domain / labelled DNA; active = well fitted inhibition curve with a large enough effect in the polarisation, with a control signal flat; inconclusive = small, poorly fitted or top-dose-only effect, or effect the other way, or a change in a side signal; inactive = no such curve, though single readings can be large or run the other way; the % refers to the polarisation;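 note: polarization taken with two DNA probes labelled with fluorescein and Texas red; potency is the fitted concentration of half-maximal effect; % of control where 0% means no effect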
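His-tagged ERG Ets domain (1 uM in the protein solution; 300mM KCl, 50mM Tris-HCl, 1mM EDTA, 1mM DTT, pH 7.5) received compound, then a probe mix of 5 nM fluorescein-DNA and 100nM Texas-615-DNA. Fluorescence polarization was read for both dyes.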
Nrf2 activator: qHTS of Nrf2 Activators | AREc32 ARE-luciferase reporter (MCF7-derived line), luminescence, 24 h | Potency, µM (titrated, usually from 46.1 µM), for the others: at the top dose activation, most hits filed as activators | 410,000 tested, 0.31% active; note: potency is the fitted concentration of half-maximal effect; % of control where 0% means no effect; nearly all actives have a fitted effect of over 65% in size
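ARE-driven firefly luciferase activity in AREc32 cells measured after a 24 hr compound exposure at 37 deg C, using Steady-Glo reagent and a 30 min room-temperature hold.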
A549 tox: Nrf2 qHTS screen for inhibitors: counterscreen for cytotoxicity; A549 ARE-Fluc cells, CellTiter-Fluor viability, 18-24 h; Potency, µM (doses to about 46 µM), for the others: at the top dose activity change, negative = cytotoxicity, most hits filed as inhibitors; 390,000 tested, 0.16% active; AID 504648, 2011; note: potency is the fitted concentration of half-maximal effect; % is set by controls: 0 for no effect and ±100 for the full control effect
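A549 ARE-Fluc cells in 5% FBS OPTI-MEM, 5000 cells/well, rested 2 h then exposed to compounds in concentration-response for 18-24 h at 37 °C. Viability by CellTiter-Fluor fluorescence (Ex 405/Em 525) after 30 min; luciferase luminescence (BugLite, 15 min, RT) read afterwards.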
Nrf2 inh: Nrf2 qHTS screen for inhibitors; AID 504444, 2011; Potency, µM (titrated, usually from 46 µM), for inactives: top-dose activity change, negative = inhibition, most hits filed as inhibitors; A549 ARE-Fluc reporter, luciferase luminescence, 18-24 h; 360,000 tested, 2.1% active; note: potency is the fitted concentration of half-maximal effect; % is set by controls: 0 for no effect and ±100 for the full control effect; nearly all actives have a fitted effect of over 60% in size
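Concentration-response testing used A549 ARE_Fluc cells at 5000 cells/well. Following an 18-24 h compound incubation, viability was read by fluorescence (Ex 405/Em 525) and luciferase output by luminescence.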
LDHA inh: qHTS assay for inhibitors of human lactate dehydrogenase; L-lactate dehydrogenase A chain (Homo sapiens), P00338; purified LDHA, NADH/diaphorase-resazurin fluorescence; stronger effect = lower value; activity change, % (values are at about 110 or 230 µM); 480,000 tested, 0.15% active; in the data active = activity change below about -30%; inconclusive = mostly about -25% to -30%;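 note: plate controls were DMSO wells for no effect and wells without enzyme for full effect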
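Enzyme activity of human lactate dehydrogenase 5 (2 nM; 0.06 mM NADH, 0.2 mM pyruvate, 5 min, RT) is measured via a resazurin/diaphorase fluorescence readout of residual NADH.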
An asterisk follows results filed as active; ? = inconclusive; / = no result given; [ ] = remark or other dose. Unless noted, calls come from the whole dose curve; as a rule, active = well fitted curve in the direction sought with a large enough effect; inconclusive = small, poorly fitted or top-dose-only effect, or another doubt; inactive = no such curve, though single readings can be large; an effect the other way counts as inactive or inconclusive.

SMILES	ALOX12 inh	ERG Ets-DNA blk	Nrf2 activator	A549 tox	Nrf2 inh	LDHA inh
COc1cccc(-c2c(NC(=O)c3ccc([N+](=O)[O-])cc3)oc3ccccc3c2=O)c1	?	/	/	/	/	-10
Nc1nc(Nc2ccc(F)cc2)sc1C(=O)c1ccc(Cl)cc1	-26%	/	/	/	/	-7
C=CCSc1nccc(-c2cc(Cl)sc2Cl)n1	2%	-12%	10µM*	6%	4%	-1
CCOC(=O)c1ccccc1NS(=O)(=O)c1ccccc1	0%	11%	-1%	?	23µM*	-7
CC(/C=N/n1c(C2CCCCC2)n[nH]c1=S)=C\c1ccccc1	?	4%	-1%	/	18µM*	-1
O=C(Nc1cccc(-c2nc3ncccc3o2)c1)c1ccc(-c2cccc(Cl)c2Cl)o1	?	-2%	0%	-6%	5.8µM*	-7
OCc1ccc(-c2nc3ccccc3s2)o1	?	/	/	/	/	-2
Cc1[nH]n(-c2ncc(-c3ccccc3)s2)c(=O)c1C(c1ccc(Br)cc1)C(C#N)C#N (stereo not given)	25µM*	-8%	11%	2%	1%	-6
Cc1csc(NC(=O)CSCc2c(C)noc2C)n1	?	-13%	0%	1%	1%	-6
O=C(Nc1ccccc1C(=O)O)c1cccc(NS(=O)(=O)c2ccc(Br)cc2)c1	40µM*	-4%	-1%	-3%	-2%	-3
O=C(CCCc1c[nH]c2ccccc12)N1CCC(c2noc(COc3ccc(F)cc3)n2)CC1	0%	/	/	/	/	/
CNC(=O)c1ccccc1NCC(=O)Nc1sc2c(c1C#N)CCCCC2	?	/	/	/	/	0
Cc1ccc(-c2nn(-c3ccccc3)cc2C2CC(c3ccccc3)=NN2C(=O)CCC(=O)O)cc1 (stereo not given)	-39%	14%	0%	-7%	21µM*	-6
COc1ccc2nc(-n3ncc4c3NC(=O)CC4c3cccc(O)c3)sc2c1 (stereo not given)	-5%	/	/	/	/	-2
O=C(Nc1ccc(NS(=O)(=O)c2ccc(F)cc2)cc1)c1cncn1-c1ccccc1	18%	/	/	/	/	8
Cc1cccc(-c2nc(-c3ccncc3)no2)c1	-6%	9%	13µM*	2%	?	-8
O=[N+]([O-])c1ccc(-c2nc(NCc3cccnc3)c3ccccc3n2)cc1	?	4%	2%	-1%	-6%	-1
COc1ccc(OC)c(S(=O)(=O)N2CCN(Cc3ccccc3)CC2)c1	0%	14%	0%	2%	3%	-1
Cc1nncn1CCN1C(=O)N(CCc2ccccc2)C2(CCNCC2)C1=O	-24%	/	/	/	/	/
Fc1ccc(N2CCN(C(=S)NCC3CCCO3)CC2)cc1 (stereo not given)	2%	-20%	-1%	4%	-24%	-4
O=C(NCCCN1CCN(c2ccccc2F)CC1)c1nnc(Cc2ccc(Cl)cc2Cl)o1	2%	-2%	4%	-15%	18µM*	4
CCc1cccc(-n2c(C)nc3c(cnn3-c3ccc(Cl)cc3)c2=O)c1	0%	2%	-1%	0%	16µM*	-4
CC(CN1CCN(C/C=C/c2ccccc2)CC1)c1ccccc1 (stereo not given)	0.79µM*	-4%	0%	2%	5%	-5
O=C1c2nc3cc(-c4ccco4)[nH]n3c(=O)c2CN1Cc1ccccc1	22µM*	7%	26%	3%	0%	4
Cc1ccc(CSc2nnc(SCC(=O)N/N=C/C=C/c3ccco3)s2)cc1	-28%	5%	16%	-2%	10%	-4
SMILES	ALOX12 inh	ERG Ets-DNA blk	Nrf2 activator	A549 tox	Nrf2 inh	LDHA inh
O=C(/C=C/c1cc(O)ccc1Br)c1ccc(Cl)cc1Cl	?	/	/	/	/	1
CCCNC(=O)CSc1ncc(-c2ccccc2)o1	-2%	/	/	/	/	0
C#Cc1cccc(NC(=O)Cc2c[nH]c3ccccc23)c1	-27%	/	/	/	/	-1
CCOC(=O)C1C(=O)C=C(c2ccc(Br)cc2)CC1c1ccco1 (stereo not given)	1%	6%	0%	?	23µM*	-5
COc1ccccc1/C=C/C(=O)NC(=S)NC(C)C	25µM*	4%	?	11%	-13%	-3
NC(=O)CSc1oc(-c2ccco2)nc1S(=O)(=O)c1ccc(Cl)cc1	28µM*	4%	-1%	-1%	-6%	-4
COc1ccc(CN(CC(F)(F)F)C(=O)c2cnc3ccccc3n2)cc1	12%	/	/	/	/	0
CC(C)c1ccc(/C=C/C(=O)NCCC2=CCCCC2)cc1	40µM*	1%	0%[9.22 µM]	5%	5%	-1
CCOc1ccc(CNCc2c(C(=O)O)c(C)n(Cc3ccccc3Cl)c2C)cc1	?	/	/	/	/	0
COc1ccc2occ(C(=O)c3cccs3)c2c1	9%	2%	10µM*	-1%	?	-11
CCc1cccc(NC(=O)C2CCC(CNS(=O)(=O)c3ccc4c(c3)CCCC(=O)N4)CC2)c1 (stereo not given)	-16%	5%	10%	0%	13µM*	-4
CC(=O)c1cccc(NC(=O)c2ccc(CN3CCc4ccccc4C3)cc2)c1	2%	-6%	4%	5%	-19%	-2
O=C(Nc1cccc(C(F)(F)F)c1)Nc1ccc(N2CCCC2)c(S(=O)(=O)Nc2ccccc2Cl)c1	-25%	22%	0%	?	3.3µM*	-5
COc1ccc(S(=O)(=O)c2c(SC)nn(CC(=O)Nc3ccc(C)c(Cl)c3)c2N)cc1	?	4%	0%	?	23µM*	0
Oc1ccc(C2CCN(c3ccnc4ccccc34)CC2)cc1O	3.1µM*	/	/	/	/	/
COc1ccc(CN2CCN(C(=O)C3CCN(S(=O)(=O)c4cccs4)CC3)CC2)c(OC)c1OC	-27%	10%	0%	-4%	15µM*	-4
Cc1cc(C)cc(NC(=O)N2CCC(C(=O)c3ccc(F)cc3)CC2)c1	21%	-7%	-1%	-15%	15µM*	-7
CCCCCCc1ccc(Nc2ccccc2)cc1O	?	/	/	/	/	31
O=c1[nH]c(/C(Cl)=C/c2c(F)cccc2Cl)nc2cc(Cl)ccc12	-13%	-1%	17%	-2%	?	-8
Cc1nn(C)c(C)c1CN(C)C(=O)c1cc2n(n1)C(C(F)(F)F)CC(c1cccs1)N2 (stereo not given)	6%	3%	0%	-2%	13µM*	0
Cc1cc(NC(=O)c2sc(Nc3ccc(F)c(Cl)c3)nc2N)no1	1%	-1%	3%	-11%	?	-12
C=C(C)c1cccc(C(C)(C)NC(=O)Nc2cc(C)ccn2)c1	-2%	7%	3%	?	15µM*	-3
